EP2 mod = EP2 receptor (human) modulation; EP2-expressing cells, cAMP HTRF FRET, PGE2 co-stimulation; induction, % at 25 µM; P43116; actives 0.83% (n = 260,000);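 active means compounds whose cAMP rise, as percent of the full-agonist control response, exceeds 60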;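 further: rat C6 glioma line stably carrying human EP2 under a CMV promoter; the protocol text gives 20 µM as final concentration; 100% = response of wells given 1 µM PGE2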
HSV augment = HSV replication enhancement; maximum fold increase; actives 0.005% (n = 220,000); HSV replication augmentation in cells, fold increase; in the data active means maximum fold increase above about 1.5; tested in PC3 cells
PGE2 EP2 inh = EP2 receptor (human) inhibition. P43116. C6 glioma cells expressing human EP2, cAMP TR-FRET; cells stimulated with saturating PGE2. inhibition, % at 25 µM. actives 0.52% (n = 260,000);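 active means percent inhibition above 40 after rounding to a whole number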;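 further: rat C6 glioma host cells with rolipram phosphodiesterase inhibitor present; the protocol text gives 20 µM as final concentration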
p47phox inh = inhibitors of human p47phox binding; AID 1274; actives 0.53% (n = 220,000); inhibition, % at 24.7 µM; p47phox/p22phox peptide binding, fluorescence polarization, 2 h;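 active means inhibition above about 30%, limit read from the data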;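 further: 0% = p47phox with labelled peptide and 100% = labelled peptide alone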
Wee1 degr inh = blocks degradation of human Wee1 kinase | P30291 | HeLa Luc-Wee1K328M stability, luciferase luminescence; 100% = proteasome inhibitor MG132 effect | reporter increase, % at 5 µM | actives 1.2% (n = 220,000) | AID 1321;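 active means activation above the mean of all tested compounds plus 3 SD, set per screening run, cut at about 8.8% in these data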;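 further: cells exposed to compound for 20 h before luminescence read; 0% = DMSO alone and 100% = MG132 at 30 µM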
Furin inhibitor = inhibitors of human furin. P09958. purified furin, fluorogenic substrate cleavage. inhibition, % at 20 µM or 30 µM. actives 0.061% (n = 220,000); in the data active means inhibition above about 25%
Target sequence (P09958 108-714 limits assumed): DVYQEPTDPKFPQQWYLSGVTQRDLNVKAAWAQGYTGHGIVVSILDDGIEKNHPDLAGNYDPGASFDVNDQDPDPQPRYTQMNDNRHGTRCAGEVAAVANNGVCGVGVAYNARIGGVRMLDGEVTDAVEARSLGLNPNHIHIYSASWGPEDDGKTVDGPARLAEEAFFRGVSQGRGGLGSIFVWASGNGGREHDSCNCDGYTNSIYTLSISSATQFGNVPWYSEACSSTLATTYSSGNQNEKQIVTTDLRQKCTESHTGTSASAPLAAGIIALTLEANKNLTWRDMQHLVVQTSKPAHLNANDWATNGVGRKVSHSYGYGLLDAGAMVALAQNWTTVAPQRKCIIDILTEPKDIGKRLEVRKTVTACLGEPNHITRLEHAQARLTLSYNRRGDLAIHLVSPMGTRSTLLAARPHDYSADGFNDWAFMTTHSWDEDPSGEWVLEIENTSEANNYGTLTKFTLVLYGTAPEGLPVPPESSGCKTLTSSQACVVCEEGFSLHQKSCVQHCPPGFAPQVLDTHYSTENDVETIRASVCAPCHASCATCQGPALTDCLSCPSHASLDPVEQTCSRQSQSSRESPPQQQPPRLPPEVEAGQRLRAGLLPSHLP
* hit, by the source's call; i = inactive; / = not tested or not shown; + = active, no number; ! = a repeat was not active. Rows were chosen to be rich in hits. Some 2.8% of all compounds tested hit in one or more screens of this group.

SMILES	EP2 mod	HSV augment	PGE2 EP2 inh	p47phox inh	Wee1 degr inh	Furin inhibitor
O=C(NC1CCCc2c1cnn2-c1ccc(F)cc1F)c1ccccn1 (centres undefined)	-28.6	i	45.4*	4.1	-5.3	-18.9
CC(NC(=O)/C(C#N)=C/c1ccc(Cl)c([N+](=O)[O-])c1)c1ccccc1 (centres undefined)	-15.1	i	68.7*	-0.9	5.0	-17.8
CN(C)CCCn1c(SCC(=O)Nc2nc(-c3cccc(Br)c3)cs2)nc2ccccc2c1=O	-25.7	i	4.8	76.2*	-2.2	-25.1
O=C(c1nc2ccccc2s1)C1CCN(C(=O)CCn2c(=O)oc3ccccc32)CC1	-34.1	/	/	/	/	/
COc1ccc(OC)c(NC(=O)CSc2nc(-c3ccc(F)cc3)nc3ccc(F)cc23)c1	-6.0	/	6.3	/	/	/
Cc1ccc(C(=N)c2ccccc2Cc2cccc3ccccc23)c2ccccc12	39.0	/	40.4*	/	/	/
NC(=O)C1CCN(C(=O)Cn2nc3c4ccccc4nc(C4CC4)n3c2=O)CC1	-34.9	/	10.9	/	/	/
O=C(Nc1nc2ccccc2c(=O)s1)c1ccco1	1.5	i	6.3	2.9	10.2*	-2.9
C=CCN(C(=O)Cc1ccsc1)C(C(=O)NC1CCCCC1)c1ccc(F)cc1 (centres undefined)	8.2	/	15.2	/	/	/
CC(=O)Nc1nnc(-c2ccc(Cl)s2)o1	-0.1	i	4.4	-4.5	0.4	-30.3
Cc1cnc(NC(=O)CSc2nnc(-c3ccc(F)cc3)o2)s1	-15.8	/	6.2	/	/	/
CCCn1c(SCC(=O)NCc2cccs2)nnc1-c1ccncc1	-10.1	/	8.5	/	/	/
CC1(C)CC(=O)C(C(c2cccc(O)c2O)C2C(=O)CC(C)(C)CC2=O)C(=O)C1	23.6	/	41.2*	/	/	/
Cn1c(=O)n(C)c2cc(C(=O)N3CCC4(CC3)NC(=O)c3ccccc3O4)ccc21	6.1	/	15.1	/	/	/
CCN1CCN(Cc2ccc(NC(=O)c3cc(NC(=O)C(=O)c4c[nH]c5ccccc45)cc(OC)c3)cc2C(F)(F)F)CC1	-15.8	i	22.6	37.3*	/	-4.1
COc1ccc(-c2csc(C)n2)cc1OC	18.6	i	4.2	-4.9	-2.4	-18.7
C=CCSc1nnc(-c2ccncc2)n1-c1ccc(OCC)cc1	15.4	i	9.1	+	0.4	-10.3
O=C(NC1CCCCC1)C(c1ccccc1)N(C(=O)Cc1ccsc1)c1ccc2c(c1)OCCO2 (centres undefined)	56.8	/	7.0	/	/	/
O=C(O)/C=C/c1ccc2noc(-c3ccccc3)c2c1	30.0	i	15.1	4.8	26.2*	-13.3
CN(C)c1ccc(NC(=O)CSc2nc3sc4c(c3c(=O)[nH]2)CCC4)cc1	-12.3	/	10.7	/	/	/
O=C(Nc1ccc(CN2CCOCC2)cc1)c1ccc(-c2cc(Cl)ccc2Cl)o1	-39.3	i	59.2*	-64.0	1.2	1.9
Cc1ccc(C(=O)CSc2nc3ccccc3o2)cc1C	22.0	/	5.0	/	/	/
CCN1CCN(C(c2cccs2)C(C)NS(=O)(=O)c2ccccc2)CC1 (centres undefined)	2.4	i	7.3	-4.5	11.2*	-23.5
CCC1=[N+](CC(=O)c2ccc(Br)cc2)CCn2c(C)ccc21	0.6	i	9.0	-5.1	10.8*	-2.1
O=C(Cn1c(=O)n(Cc2ccccc2)c(=O)c2ccccc21)NCc1ccco1	7.1	i	9.5	-5.7	-0.3	-19.1
SMILES	EP2 mod	HSV augment	PGE2 EP2 inh	p47phox inh	Wee1 degr inh	Furin inhibitor
CN(C)CCCN1c2ccc3ccccc3c2Sc2cccc(Cl)c21	-19.7	/	49.0*	/	/	/
c1ccc(CSc2nnc3c4ccccc4c4ccccc4c3n2)cc1	24.5	i	55.0*!	-14.8	2.0	-25.4
Cc1c(Cl)cccc1N1CC(C(=O)Nc2nccs2)CC1=O (centres undefined)	-27.4	i	15.2	+	2.9	-26.2
N=C(N)SCc1nc2ccccc2c(=O)n1-c1ccccc1Cl	11.3	i	14.8	-6.0	-1.0	-15.4
CCCCOC(=O)Nc1ccc(N2CCCCC2)cc1	25.4	i	3.0	-12.1	9.1*	-21.3
O=C(CN1CCN(c2ccc(F)cc2)CC1)NCc1cccs1	21.3	i	7.5	-5.0	9.0*	-30.2

Compound activity as filed in PubChem.
